# Screening data as filed in PubChem BioAssay.
# JMJD2A Tudor – blocks the human JMJD2A Tudor domain; Potency, µM (series often up to 114 µM), actives largely listed as inhibitors; O75164; 4.4% of 390,000 active; AlphaScreen JMJD2A-Tudor / H3K4me3 peptide binding; note: nearly all actives have a fitted effect of over 50% in size
# BAZ2B inh – inhibitors of human BAZ2B bromodomain | Q9UIF8 | AlphaScreen BAZ2B-H3K14Ac peptide displacement | 4.4% of 360,000 active | Potency, µM (titrated, usually from 114 µM), hits mostly inhibitors | AID 504333; note: nearly all actives have a fitted effect of over 60% in size
#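 Compounds, titrated to a top concentration of 110 uM, were incubated 30 min at room temperature with preformed BAZ2B/acetyl-K14 H3 peptide complex (50 nM each). Proximity signal was measured by AlphaScreen after 20 min with beads.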
# L3MBTL1 inh-1 – blocks human L3MBTL1 | Q9Y468 | AlphaScreen L3MBTL1–H3K9me1 peptide binding | Potency, µM (top dose mostly 57.1 µM), actives largely listed as inhibitors | 0.66% of 230,000 active; note: nearly all actives have a fitted effect of over 60% in size
#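 AlphaScreen proximity signal between nickel-chelate acceptor and streptavidin donor beads (final 10 ug/mL) reports binding of 50 nM L3MBTL1 to 75 nM biotin-H3 K9me1 peptide; complex incubated with compounds 30 min at room temperature; cefsulodin titration as control.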
# HP1b chromo inh – HP1-beta chromodomain-methylated histone interaction inhibition; Potency, µM (titrated, usually from 114 µM), actives largely listed as inhibitors; AID 540317; AlphaScreen HP1-beta / biotin-H3K9me3 peptide binding; 0.56% of 390,000 active; note: nearly all actives have a fitted effect of over 70% in size
# Target sequence (P83916 whole entry, looked up): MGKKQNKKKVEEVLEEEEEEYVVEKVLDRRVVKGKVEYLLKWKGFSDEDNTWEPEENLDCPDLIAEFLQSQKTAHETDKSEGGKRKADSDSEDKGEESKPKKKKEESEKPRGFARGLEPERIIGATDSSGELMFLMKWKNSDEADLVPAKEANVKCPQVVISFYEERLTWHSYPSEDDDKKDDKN
#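 AlphaScreen: HP1-beta (50 nM) preformed 30 min with biotin-H3(1-18)K9me3 peptide (50 nM) in PBS pH 7.4, 0.01% Tween-20. Compound added for 30 min at RT, then streptavidin donor/nickel chelate acceptor beads (10 ug/mL) for 30 min.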
# G9a inh-1 – inhibitors of human histone lysine methyltransferase G9a. Potency, µM (doses to about 102 µM), most hits filed as inhibitors. Q96KQ7. 8.8% of 350,000 active. AID 504332. G9a H3K9 monomethylation, AlphaScreen, 2 h; note: nearly all actives have a fitted effect of over 75% in size
# Target sequence (Q96KQ7 913-1193 limits assumed): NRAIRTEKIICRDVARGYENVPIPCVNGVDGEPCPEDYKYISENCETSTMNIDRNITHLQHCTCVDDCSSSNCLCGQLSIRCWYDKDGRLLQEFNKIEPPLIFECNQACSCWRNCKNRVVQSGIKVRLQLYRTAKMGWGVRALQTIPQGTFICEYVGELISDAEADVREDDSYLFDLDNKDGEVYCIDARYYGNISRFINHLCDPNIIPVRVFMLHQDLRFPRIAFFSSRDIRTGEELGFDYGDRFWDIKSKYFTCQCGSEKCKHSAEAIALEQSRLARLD
#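 G9a (20 nM) preincubated 15 min RT with compounds, then 500 nM biotinylated H3K9 peptide and 20 uM SAM added; 2 h RT reaction. Monomethyl-H3K9 product detected by AlphaScreen with anti-H3K9me1 antibody, streptavidin donor and anti-rabbit IgG acceptor beads.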
# Sfp inh – Sfp phosphopantetheinyl transferase inhibition; Q9F4F7; Biochemical Sfp PPTase activity, qHTS; Potency, µM, actives largely listed as inhibitors; 3.5% of 310,000 active; AID 1490;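 note: the enzyme is Sfp with the accession as filed and its product quenches rhodamine fluorescence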
#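 Step 1, compound plus 15 nM Sfp-PPTase, 15 min, room temperature. Step 2, add rhodamine-CoA (5 uM) and BHQ-2-YbbR (12.5 uM). Step 3, read 525/598 nm fluorescence at 0 and 30 min.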
# Sfp inh conf – confirmation of Bacillus subtilis Sfp PPTase inhibitors | shares compounds with Sfp inh | Sfp PPTase enzymatic assay, qHTS titration | Potency, µM (series often up to 114 µM), hits mostly inhibitors | 79% of 380 active | AID 2701
# Target sequence (Q9F4F7 whole entry, looked up): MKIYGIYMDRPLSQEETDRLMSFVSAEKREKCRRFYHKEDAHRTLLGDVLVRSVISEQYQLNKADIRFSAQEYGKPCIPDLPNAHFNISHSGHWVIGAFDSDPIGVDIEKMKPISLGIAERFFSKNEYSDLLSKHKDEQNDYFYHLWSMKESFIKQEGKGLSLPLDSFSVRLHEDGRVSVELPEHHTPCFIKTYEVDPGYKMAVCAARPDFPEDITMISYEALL
# Sfp gel assay – Blocks Sfp PPTase activity, gel read-out. 20% of 210 active. Potency, µM, actives largely listed as inhibitors. purified Sfp, gel-based phosphopantetheinylation read-out. shares compounds with Sfp inh;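 active = potency below 100 µM; inconclusive = dose-dependent response but potency above 100 µM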;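 note: potency is an IC50 for inhibitors of Sfp transfer activity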
# L3MBTL1 inh-2 – validation of human L3MBTL1 methyl-lysine binding inhibitors; shares compounds with L3MBTL1 inh-1; L3MBTL1 methyl-lysine binding inhibition, biochemical qHTS; Potency, µM, most hits filed as inhibitors; 91% of 500 active; AID 540279; note: nearly all actives have a fitted effect of over 70% in size
# AlphaScreen ctr2 – AlphaScreen signal inhibition, L3MBTL1 hit counter-screen. shares compounds with L3MBTL1 inh-1. AlphaScreen counterscreen, signal inhibition. Potency, µM (top dose mostly 57.1 µM), usual class: inhibitors. 500 tested, under 10 active. AID 602224
# G9a inh-2 – inhibits human G9a histone lysine methyltransferase, hit confirmation | shares compounds with JMJD2A Tudor | G9a H3K9 monomethylation, AlphaScreen, 2 h | Potency, µM, actives largely listed as inhibitors | 89% of 370 active | AID 588344; note: nearly all actives have a fitted effect of over 65% in size
# A number is an active result; - = inactive; ? = inconclusive; . = no result shown; ! = a repeat was not active; [ ] = remark or other dose. Compounds with a hit are over-represented: about 12% of the library has one in this group of screens. Unless noted, calls come from the whole dose curve; as a rule, active = well fitted curve in the direction sought with a large enough effect; inconclusive = small, poorly fitted or top-dose-only effect, or another doubt; inactive = no such curve, though single readings can be large; an effect the other way counts as inactive or inconclusive.
SMILES,JMJD2A Tudor,BAZ2B inh,L3MBTL1 inh-1,HP1b chromo inh,G9a inh-1,Sfp inh,L3MBTL1 inh-2,AlphaScreen ctr2,others
CN(C)C1C(=O)C(C(N)=O)C(=O)C2(O)C(=O)C3C(=O)c4c(O)cccc4C(C)(O)C3C(O)C12 (centres undefined),.,.,.,.,3.5µM,7.9µM,.,.,Sfp inh conf=?
Cc1c(OCC(F)(F)F)ccnc1CS(=O)c1nc2ccccc2[nH]1 (centres undefined),?,35µM,-,-,6.7µM!,13µM!,.,.,Sfp inh conf=30µM;Sfp gel assay=-;G9a inh-2=0.5
O=C1NC(=O)N(Cc2ccco2)C(=O)/C1=C/c1ccc(-c2cccc([N+](=O)[O-])c2)o1,14µM,35µM,28µM,?,3.2µM,20µM,3.4,-,
O=C(NCCc1ccc(Cl)cc1)c1ccc(CNc2c(N3CCOCC3)c(=O)c2=O)cc1,-,-,.,-,-,-,.,.,
Clc1ccc(COC(Cn2ccnc2)c2ccc(Cl)cc2Cl)c(Cl)c1 (centres undefined),40µM,22µM,-,-,-[2.33 µM],35µM!,.,.,Sfp inh conf=?
Cc1ccc(CNCc2c(C(=O)O)n(Cc3ccccc3C)c3cc(C)ccc23)cc1,-,-,.,-,-,.,.,.,
NCC1O[C@@H](O[C@H]2C(O)C(O[C@@H]3C(O[C@H]4OC(CO)C(O)C(O)C4N)C(N)CC(N)[C@H]3O)O[C@@H]2CO)C(N)C(O)C1O (some centres undefined),.,.,.,.,-[2.33 µM],-,.,.,
CC(C)(O)[C@@H]1C2OC(=O)[C@@H]1[C@]1(O)C[C@H]3O[C@]34C(=O)O[C@H]2[C@]14C (tested in a mixture with another compound),.,.,.,.,-,.,.,.,
COC[C@]12CN(C=O)C3C4C(OC)C1[C@@]3(C1CC3(O)C(OC)C(O)C4(OC(C)=O)C1C3OC(=O)c1ccccc1)[C@@H](OC)CC2O (some centres undefined),.,.,.,.,.,-,.,.,
O=C(c1ccc2nc(-c3ccco3)c(-c3ccco3)nc2c1)N1CCC2(CC1)OCCO2,89µM,56µM,28µM,-,?,8.9µM,?,-,
CCOC(=O)Nc1ccc(NCc2ccc(F)cc2)nc1N,56µM,71µM,?,?,1.2µM,35µM,.,.,Sfp inh conf=15µM
O=c1[nH]c(=O)n(-c2ccccc2)c(O)c1/C=C1/C(c2ccccc2)=Nc2ccccc21,?,?,-,-,?,-,.,.,
CCC1(Oc2ccccc2)C(=O)NC(=O)NC1=O,-,.,.,-,.,.,.,.,
CC[C@@H]1/C=C/C=C/C[C@H](C)[C@@H](O)[C@](C)(O)C(=O)[C@H](C)[C@@H](O)[C@H](C)C(=O)[C@H](C)[C@@H](O)[C@H](C)/C=C/C(=O)O[C@H]2[C@@H](C)[C@@H](CC1)O[C@@]1(CC[C@@H](C)[C@@H](C[C@H](C)O)O1)[C@@H]2C,.,.,.,.,-,0.0006µM,.,.,Sfp inh conf=-;Sfp gel assay=-
Cc1cccc(OCCn2cccc2/C=C2/C(=O)NC(=O)N(Cc3ccco3)C2=O)c1,-,45µM,20µM,-,.,56µM,?,?,
O=C1NC(=O)N(c2cccc(Cl)c2)C(=O)/C1=C\c1ccc(Sc2nc3ccccc3[nH]2)o1,35µM,35µM,32µM,?,3.2µM,40µM,27,-,
CN(C)C(=O)OCc1n(C)cc[n+]1C,-,-,-,-,-,-,.,.,
CN1C(=O)NC(=O)C2(Cc3ccccc3N3CCOCC32)C1=O (centres undefined),-,-,-,-,-,-,.,.,
CNCC/C=C\c1cccnc1,.,.,.,.,.,-,.,.,
Cc1[nH]c2ccccc2c1CN(C)C,.,.,.,.,-[2.33 µM],-,.,.,
COC1=C[C@H]2[C@H]3Cc4ccc(OC)c(O)c4[C@@]2(CCN3C)CC1=O,.,.,.,.,.,-,.,.,
COc1ccc(CN2C(=O)NC(=O)/C(=C\c3ccco3)C2=O)cc1,45µM,28µM,7.9µM,?,28µM,71µM,2.7,-,
CC(C)N1C(=O)/C(=C/C=C/c2ccco2)C(=O)N(Cc2ccco2)C1=O,14µM,35µM,32µM,28µM,.,-,4.7,-,
O=C1N=NC2=C1c1c3ccccc3c(O)n1CC2,-,-,-,?,-,-,.,.,
CN1CCC2(CC1)NC(=O)C1=C(CN(C)CC1)N2,-,-,28µM,-,-,-,?,-,
CCOc1ccc(N=Cc2c(O)n(Cc3ccccc3)c(=S)[nH]c2=O)cc1,-,-,-,-,.,-,.,.,
COC(C)C(O)(C(=O)OC1=CCN2CC[C@H](O)[C@H]12)C(C)C (some centres undefined),.,.,.,.,.,-,.,.,
O=c1c(O)c(-c2ccc(O)c(O)c2)oc2c(O)c(O)cc(O)c12,.,.,.,.,?,-,.,.,
Cc1cc(/C=C2\C(=O)NC(=O)N(c3cccc(F)c3)C2=O)c(C)n1-c1cc(C(=O)O)cc(C(=O)O)c1,79µM,45µM,7.9µM,-,.,-,1.5,-,
